The values below come from PubChem BioAssay AID411 (National Center for Advancing Translational Sciences (NCATS), 2006).

The structures appear in SMILES notation. Among all 72,000 compounds or so, about 1,600 (2.2%) were called active. Entries that show only a call come without a potency. Calls follow the shape of the dose curve; as a rule, active = well fitted inhibition curve with a large enough effect; inconclusive = small, poorly fitted or top-dose-only effect; inactive = flat fitted curve, though single readings scatter. This excerpt belongs to a sample that is enriched for actives.
Potency is read from the fitted curve at half-maximal effect.

Sequence of Luciferin 4-monooxygenase (Photinus pyralis) (P08659 whole entry, looked up): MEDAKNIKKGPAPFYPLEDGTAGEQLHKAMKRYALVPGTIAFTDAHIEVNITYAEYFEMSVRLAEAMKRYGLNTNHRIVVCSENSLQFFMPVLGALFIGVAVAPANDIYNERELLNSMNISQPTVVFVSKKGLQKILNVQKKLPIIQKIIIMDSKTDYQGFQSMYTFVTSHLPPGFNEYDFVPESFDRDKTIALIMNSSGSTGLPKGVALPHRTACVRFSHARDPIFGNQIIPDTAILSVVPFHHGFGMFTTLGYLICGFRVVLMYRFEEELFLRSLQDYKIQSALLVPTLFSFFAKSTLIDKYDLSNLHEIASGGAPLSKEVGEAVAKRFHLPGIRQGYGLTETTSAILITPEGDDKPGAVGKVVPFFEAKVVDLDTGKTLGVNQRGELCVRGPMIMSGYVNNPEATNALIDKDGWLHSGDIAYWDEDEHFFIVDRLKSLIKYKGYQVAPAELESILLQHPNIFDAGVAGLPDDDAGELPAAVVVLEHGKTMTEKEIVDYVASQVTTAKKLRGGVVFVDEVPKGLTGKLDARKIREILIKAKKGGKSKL

This assay concerns the target Luciferin 4-monooxygenase (Photinus pyralis) (UniProt P08659). The assay is described as follows: qHTS Assay for Inhibitors of Firefly Luciferase. Also: nearly all actives have a fitted effect of over 40% in size. The conditions noted are these: purified firefly luciferase, luminescence, 8 min; series mostly up to 57.1 µM. In outline: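 Compounds were tested as concentration series (qHTS) against purified P. pyralis luciferase with luciferin and 10 uM ATP in 50 mM imidazole pH 7.2, 50 mM KCl, 7 mM MgCl2, 0.01% Tween 20, 0.05% BSA. Luminescence was read after 8 min at ambient temperature.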
`Cc1ccc(NC(=O)CSc2nnc(-c3cnccn3)n2Cc2ccco2)cc1C`: the Potency entry is “inactive”. The same measure, in the same setting: in the case of `O=C(NCc1cn2ccsc2n1)Nc1ccc(Cl)cc1` it was “inactive”.

As to `CN(C(=O)c1ccno1)c1nnc(-c2cccnc2)s1`, the Potency result is “inactive”.

Turning to `O=C(O)CS(=O)c1ccc2c3c(cccc13)C(=O)c1ccccc1-2` (stereo unspecified), the activity change, negative = inhibition was -1.48% [at 11.4 µM] (inactive). For the compound `COc1ccc(OC)c([C@H](O)CNC(=O)CN)c1`, the activity change, negative = inhibition is 3.26% [at 25.5 µM] (inactive). In the case of `CCOC(=O)Cc1csc(NC(=O)C(C)(C)C)n1`, the Potency entry was “inactive”. As for `COc1ccc(-c2cc3n(n2)CCc2nc4ccccc4n2-3)cc1`, the Potency result was “inactive”. Take `CCOC(=O)Cc1csc(NC(=O)Nc2ccccc2)n1`: the Potency was 12.6 µM (active). Regarding `Cc1ccc(S(=O)(=O)NCc2cn3ccsc3n2)c(C)c1`, the Potency entry was “inactive”. With `CCOC(=O)Cc1csc(NC(=O)CSc2nc(C)cc(=O)[nH]2)n1`, the Potency result was “inactive”. In the case of `Cc1ccc(C(=O)CSc2nc3ccccc3c(=O)n2N)o1`, the Potency entry was “inactive”. The same measure, in the same setting: in the case of `Cc1nc2ccc(NC(=O)N3CCC(c4ccccc4)C3)cc2nc1C` (stereo unspecified) it was “inactive”; in that of `COC(=O)C1C(=O)c2c([nH]c(C(=O)OCCSC)c2C)CC1C` (stereo unspecified), 7.94 µM (active). As for `Fc1ccc2nc(N3CCCCC3)sc2c1`, the Potency was 25.1 µM (active). Same read-out and setting: under `O=S1(=O)CCN2C(=N1)SC1=C2CCN(Cc2ccccc2)C1` stands “inactive”; under `c1ccc(Nc2nc(-c3ccncc3)cs2)nc1`, 7.94 µM (active). `Brc1cccc(-c2nnc3n2CCC3)c1`: the Potency entry is “inactive”. On the same count and under the same terms, under `Cc1cc(=O)oc(C)c1C(=O)Nc1cnc2ccccc2c1` stands “inactive”; under `COc1ccc2nc(N3CCCC(O)C3)c(C#N)cc2c1` (stereo unspecified), 12.6 µM (active); under `CN(C(=O)COc1ccccc1)c1nnc(-c2ccncc2)s1`, “inactive”. Regarding `CNc1nc(-c2ccccc2OC)nc2ccccc12`, the activity change, negative = inhibition is -0.211% [at 2.29 µM] (inactive).
